# Source: publication PMC7862700, “An all-to-all approach to the identification of sequence-specific readers for epigenetic DNA modifications on cytosine”
# Columns and labels:
# Test in all cases: DAPPL (digital affinity profiling via proximity ligation, sequencing); 10 mM Tris-HCl pH 7.5, 50 mM NaCl, 1 mM DTT, 4% glycerol, room temperature, 30 min; GST-TFs on glutathione beads, 16-mer random dsDNA library, 0.1% formaldehyde crosslink after washing; high values mean tight binding
# Conditions in all cases: protein: recombinant; tags: N-terminal GST; dsDNA, one strand shown
# FEV = biological target: T1, FEV (Homo sapiens, UniProt Q99581 1-238)
# T1 sequence: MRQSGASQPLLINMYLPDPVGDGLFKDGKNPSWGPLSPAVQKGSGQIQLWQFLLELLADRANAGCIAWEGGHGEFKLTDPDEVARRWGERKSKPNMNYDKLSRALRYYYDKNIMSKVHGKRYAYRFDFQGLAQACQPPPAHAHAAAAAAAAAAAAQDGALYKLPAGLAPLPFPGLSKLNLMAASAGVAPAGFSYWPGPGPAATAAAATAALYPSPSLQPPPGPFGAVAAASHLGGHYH
# Summary of the method: (§1)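 A tag-only sample was pooled with DNA-barcoded human transcription factors that had been expressed in yeast as GST fusions and captured on glutathione beads. The pools were incubated for 30 min at room temperature with 200 nmole of a random double-stranded 16-mer DNA library in Tris/NaCl/DTT/glycerol buffer, then washed, crosslinked with 0.1% formaldehyde, proximity-ligated (BsaI/T4 ligase, 1 h, 37 °C), PCR-amplified and sequenced on an Illumina NextSeq500. Binding signal is each hexamer's read frequency for a factor divided by its frequency for the tag-only sample.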
# ETV5 = ETV5 (Homo sapiens, UniProt P41161 1-510)
# Summary of the method: as §1
# SPIC = biological target: T2, SPIC (Homo sapiens, UniProt Q8N5J4 1-248)
# T2 sequence: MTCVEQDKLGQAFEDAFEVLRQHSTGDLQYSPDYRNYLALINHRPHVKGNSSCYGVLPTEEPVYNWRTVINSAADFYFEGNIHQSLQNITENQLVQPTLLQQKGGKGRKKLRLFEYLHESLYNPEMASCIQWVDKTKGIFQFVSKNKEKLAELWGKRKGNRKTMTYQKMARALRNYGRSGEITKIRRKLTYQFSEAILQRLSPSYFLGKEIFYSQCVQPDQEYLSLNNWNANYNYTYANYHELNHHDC
# Summary of the method: as §1
# ELF4 = ELF4 (Homo sapiens, UniProt Q99607 1-663)
# Summary of the method: as §1
# ELK4 = biological target: T3, ELK4 (Homo sapiens, UniProt P28324-2 1-405)
# T3 sequence: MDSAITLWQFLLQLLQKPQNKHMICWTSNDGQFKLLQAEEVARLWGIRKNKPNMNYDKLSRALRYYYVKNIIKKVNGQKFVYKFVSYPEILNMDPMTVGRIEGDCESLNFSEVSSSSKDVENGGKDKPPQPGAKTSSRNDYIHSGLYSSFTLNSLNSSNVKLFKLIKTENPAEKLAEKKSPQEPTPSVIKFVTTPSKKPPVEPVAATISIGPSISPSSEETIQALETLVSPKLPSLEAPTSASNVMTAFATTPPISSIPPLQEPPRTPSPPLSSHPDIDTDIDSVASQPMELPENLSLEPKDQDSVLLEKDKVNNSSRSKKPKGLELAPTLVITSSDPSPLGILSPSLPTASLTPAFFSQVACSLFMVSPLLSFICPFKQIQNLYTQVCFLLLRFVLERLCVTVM
# Summary of the method: as §1
# ETV2 = biological target: T4, ETV2 (Homo sapiens, UniProt O00321 1-342)
# T4 sequence: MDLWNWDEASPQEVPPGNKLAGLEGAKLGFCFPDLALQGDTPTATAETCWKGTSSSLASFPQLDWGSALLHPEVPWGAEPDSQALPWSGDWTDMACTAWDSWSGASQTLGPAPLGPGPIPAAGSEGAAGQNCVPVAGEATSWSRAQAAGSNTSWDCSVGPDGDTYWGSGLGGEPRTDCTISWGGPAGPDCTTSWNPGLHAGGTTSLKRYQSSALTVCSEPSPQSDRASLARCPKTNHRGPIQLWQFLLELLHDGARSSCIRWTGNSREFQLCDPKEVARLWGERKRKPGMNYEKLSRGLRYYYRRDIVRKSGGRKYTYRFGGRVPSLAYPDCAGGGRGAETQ
# Summary of the method: as §1
# ELF3 = biological target: T5, ELF3 (Homo sapiens, UniProt P78545 1-371)
# T5 sequence: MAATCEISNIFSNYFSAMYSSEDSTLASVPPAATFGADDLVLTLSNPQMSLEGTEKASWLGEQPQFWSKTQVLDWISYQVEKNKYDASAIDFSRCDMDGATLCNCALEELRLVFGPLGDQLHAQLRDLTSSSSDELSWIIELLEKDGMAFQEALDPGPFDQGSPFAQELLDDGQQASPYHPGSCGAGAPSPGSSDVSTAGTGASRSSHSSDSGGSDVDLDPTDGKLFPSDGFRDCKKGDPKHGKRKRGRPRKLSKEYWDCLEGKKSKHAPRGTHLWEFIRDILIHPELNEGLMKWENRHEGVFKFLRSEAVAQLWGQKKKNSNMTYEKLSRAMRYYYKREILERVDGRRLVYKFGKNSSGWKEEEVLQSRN
# Summary of the method: as §1
# ETV1 = ETV1 (Homo sapiens, UniProt P50549 1-477)
# Summary of the method: as §1
# ERF = biological target: T6, ERF (Homo sapiens, UniProt P50548 1-548)
# T6 sequence: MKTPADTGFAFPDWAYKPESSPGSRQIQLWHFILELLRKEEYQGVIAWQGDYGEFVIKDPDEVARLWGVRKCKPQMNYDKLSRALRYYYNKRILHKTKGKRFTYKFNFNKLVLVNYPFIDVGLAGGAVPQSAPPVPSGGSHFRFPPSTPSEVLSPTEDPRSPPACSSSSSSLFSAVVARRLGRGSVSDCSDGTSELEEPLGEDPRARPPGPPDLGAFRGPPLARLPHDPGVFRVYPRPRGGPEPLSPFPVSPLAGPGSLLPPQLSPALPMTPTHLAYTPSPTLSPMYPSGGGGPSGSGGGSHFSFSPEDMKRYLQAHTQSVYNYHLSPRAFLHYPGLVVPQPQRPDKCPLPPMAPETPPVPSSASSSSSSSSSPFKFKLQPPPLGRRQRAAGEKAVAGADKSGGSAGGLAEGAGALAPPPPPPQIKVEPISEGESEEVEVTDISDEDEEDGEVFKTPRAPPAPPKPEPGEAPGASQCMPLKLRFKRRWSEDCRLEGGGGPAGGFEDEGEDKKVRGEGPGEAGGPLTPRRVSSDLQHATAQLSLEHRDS
# Summary of the method: as §1
# ETV3L = biological target: T7, ETV3L (Homo sapiens, UniProt Q6ZN32 1-361)
# T7 sequence: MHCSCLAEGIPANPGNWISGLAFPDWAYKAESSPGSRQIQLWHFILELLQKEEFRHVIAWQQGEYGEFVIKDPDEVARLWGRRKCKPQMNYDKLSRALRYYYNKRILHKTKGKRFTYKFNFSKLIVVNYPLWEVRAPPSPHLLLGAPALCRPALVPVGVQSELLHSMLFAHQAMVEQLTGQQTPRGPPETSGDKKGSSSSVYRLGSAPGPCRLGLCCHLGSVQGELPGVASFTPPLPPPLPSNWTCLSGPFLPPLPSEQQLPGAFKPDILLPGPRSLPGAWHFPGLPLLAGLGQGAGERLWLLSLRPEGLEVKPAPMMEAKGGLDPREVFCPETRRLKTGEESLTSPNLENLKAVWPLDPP
# Summary of the method: as §1
# ETS2 = biological target: T8, ETS2 (Homo sapiens, UniProt P15036 1-469)
# T8 sequence: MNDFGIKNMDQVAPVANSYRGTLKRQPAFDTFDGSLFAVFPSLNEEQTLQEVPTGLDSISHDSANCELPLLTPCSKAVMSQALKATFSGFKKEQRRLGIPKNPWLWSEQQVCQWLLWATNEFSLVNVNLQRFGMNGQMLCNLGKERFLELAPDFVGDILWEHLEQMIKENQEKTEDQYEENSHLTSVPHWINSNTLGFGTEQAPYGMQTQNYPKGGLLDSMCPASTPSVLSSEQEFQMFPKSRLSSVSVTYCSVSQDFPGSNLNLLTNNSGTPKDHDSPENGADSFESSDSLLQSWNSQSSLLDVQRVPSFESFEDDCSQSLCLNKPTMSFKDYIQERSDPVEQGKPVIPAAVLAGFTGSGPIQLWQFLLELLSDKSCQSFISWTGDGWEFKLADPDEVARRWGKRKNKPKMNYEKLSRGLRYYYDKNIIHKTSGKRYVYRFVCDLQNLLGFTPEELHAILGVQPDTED
# Summary of the method: as §1
# SPDEF = biological target: T9, SPDEF (Homo sapiens, UniProt O95238 1-335)
# T9 sequence: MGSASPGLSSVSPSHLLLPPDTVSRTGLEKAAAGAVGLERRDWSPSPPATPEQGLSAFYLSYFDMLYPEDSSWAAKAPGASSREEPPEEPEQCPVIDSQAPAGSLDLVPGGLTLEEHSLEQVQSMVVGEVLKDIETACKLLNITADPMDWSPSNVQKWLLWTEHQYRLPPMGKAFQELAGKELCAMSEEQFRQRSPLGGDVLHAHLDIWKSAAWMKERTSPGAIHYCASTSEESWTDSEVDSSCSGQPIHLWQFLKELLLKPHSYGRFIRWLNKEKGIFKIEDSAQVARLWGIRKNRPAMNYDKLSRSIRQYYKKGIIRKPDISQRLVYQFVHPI
# Summary of the method: as §1
# ETV7 = biological target: T10, ETV7 (Homo sapiens, UniProt Q9Y603 1-341)
# T10 sequence: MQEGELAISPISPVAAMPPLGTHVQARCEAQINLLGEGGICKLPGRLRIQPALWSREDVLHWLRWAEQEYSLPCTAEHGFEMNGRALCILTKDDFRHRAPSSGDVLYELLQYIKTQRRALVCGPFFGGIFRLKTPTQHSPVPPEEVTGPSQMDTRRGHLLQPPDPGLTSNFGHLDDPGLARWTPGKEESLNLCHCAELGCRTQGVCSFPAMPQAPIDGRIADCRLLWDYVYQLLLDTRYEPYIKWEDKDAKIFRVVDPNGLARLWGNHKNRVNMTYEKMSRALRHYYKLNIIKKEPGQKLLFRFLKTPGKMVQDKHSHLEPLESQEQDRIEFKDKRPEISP
# Summary of the method: as §1
# ELF5 = biological target: T11, ELF5 (Homo sapiens, UniProt Q9UKW6-2 1-255)
# T11 sequence: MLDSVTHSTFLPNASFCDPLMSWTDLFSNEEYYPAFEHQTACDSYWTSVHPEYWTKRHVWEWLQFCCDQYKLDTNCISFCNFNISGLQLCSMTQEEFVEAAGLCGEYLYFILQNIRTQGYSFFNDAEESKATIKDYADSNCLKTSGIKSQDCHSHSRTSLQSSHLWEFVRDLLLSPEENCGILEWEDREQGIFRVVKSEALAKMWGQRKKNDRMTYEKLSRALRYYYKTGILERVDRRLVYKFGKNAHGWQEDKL
# Summary of the method: as §1
# ETV3 = biological target: T12, ETV3 (Homo sapiens, UniProt P41162-2 1-143)
# T12 sequence: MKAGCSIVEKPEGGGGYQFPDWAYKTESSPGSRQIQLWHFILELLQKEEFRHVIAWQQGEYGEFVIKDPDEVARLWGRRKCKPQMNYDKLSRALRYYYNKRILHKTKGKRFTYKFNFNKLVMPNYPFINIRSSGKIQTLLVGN
# Summary of the method: as §1
# ETV6 = ETV6 (Homo sapiens, UniProt P41212 1-452)
# Summary of the method: as §1
# Sequence of ELF4 (Q99607 whole entry): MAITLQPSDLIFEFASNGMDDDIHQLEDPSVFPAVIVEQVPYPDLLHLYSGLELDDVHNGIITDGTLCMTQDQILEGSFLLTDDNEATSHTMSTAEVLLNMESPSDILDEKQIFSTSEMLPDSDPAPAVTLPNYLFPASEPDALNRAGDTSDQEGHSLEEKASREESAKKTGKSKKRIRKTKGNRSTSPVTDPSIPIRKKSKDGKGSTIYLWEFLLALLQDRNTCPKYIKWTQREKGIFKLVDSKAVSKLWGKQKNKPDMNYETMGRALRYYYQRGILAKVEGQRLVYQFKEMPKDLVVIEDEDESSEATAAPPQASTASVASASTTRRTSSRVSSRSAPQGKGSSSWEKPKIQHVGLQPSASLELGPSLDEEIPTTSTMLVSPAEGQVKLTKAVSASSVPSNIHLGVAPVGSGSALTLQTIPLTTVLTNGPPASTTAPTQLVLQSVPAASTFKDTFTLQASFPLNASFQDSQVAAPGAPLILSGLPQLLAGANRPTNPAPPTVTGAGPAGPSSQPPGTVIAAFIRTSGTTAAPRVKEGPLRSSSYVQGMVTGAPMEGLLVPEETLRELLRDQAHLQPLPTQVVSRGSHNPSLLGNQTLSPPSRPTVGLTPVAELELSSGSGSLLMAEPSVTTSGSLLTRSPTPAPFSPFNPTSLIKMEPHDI
# Sequence of ETV5 (P41161 whole entry): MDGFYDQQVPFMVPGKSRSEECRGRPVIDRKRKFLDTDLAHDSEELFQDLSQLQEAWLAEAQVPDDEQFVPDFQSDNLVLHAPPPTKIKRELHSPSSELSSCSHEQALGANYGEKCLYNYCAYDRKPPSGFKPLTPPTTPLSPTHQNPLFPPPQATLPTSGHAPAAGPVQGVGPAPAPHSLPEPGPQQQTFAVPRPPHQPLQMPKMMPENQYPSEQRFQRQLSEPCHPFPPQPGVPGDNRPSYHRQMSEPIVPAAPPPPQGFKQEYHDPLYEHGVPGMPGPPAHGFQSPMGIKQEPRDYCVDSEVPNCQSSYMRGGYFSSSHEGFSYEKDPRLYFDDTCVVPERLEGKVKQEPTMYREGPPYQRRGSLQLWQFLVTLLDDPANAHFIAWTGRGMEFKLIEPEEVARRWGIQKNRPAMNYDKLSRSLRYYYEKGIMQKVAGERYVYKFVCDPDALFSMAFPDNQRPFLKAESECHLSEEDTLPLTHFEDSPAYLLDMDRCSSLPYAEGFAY
# Sequence of ETV6 (P41212 whole entry): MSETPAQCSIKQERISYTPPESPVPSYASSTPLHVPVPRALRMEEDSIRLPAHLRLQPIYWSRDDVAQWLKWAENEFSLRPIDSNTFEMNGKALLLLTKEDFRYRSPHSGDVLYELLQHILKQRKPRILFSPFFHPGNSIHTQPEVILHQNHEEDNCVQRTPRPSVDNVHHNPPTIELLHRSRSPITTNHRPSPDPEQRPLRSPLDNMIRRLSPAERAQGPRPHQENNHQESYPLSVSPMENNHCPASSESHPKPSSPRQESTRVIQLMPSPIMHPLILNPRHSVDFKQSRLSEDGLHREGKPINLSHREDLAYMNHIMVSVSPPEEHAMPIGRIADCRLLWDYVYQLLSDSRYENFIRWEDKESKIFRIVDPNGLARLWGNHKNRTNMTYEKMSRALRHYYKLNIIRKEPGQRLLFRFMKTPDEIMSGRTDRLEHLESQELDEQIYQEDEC
# Sequence of ETV1 (P50549 whole entry): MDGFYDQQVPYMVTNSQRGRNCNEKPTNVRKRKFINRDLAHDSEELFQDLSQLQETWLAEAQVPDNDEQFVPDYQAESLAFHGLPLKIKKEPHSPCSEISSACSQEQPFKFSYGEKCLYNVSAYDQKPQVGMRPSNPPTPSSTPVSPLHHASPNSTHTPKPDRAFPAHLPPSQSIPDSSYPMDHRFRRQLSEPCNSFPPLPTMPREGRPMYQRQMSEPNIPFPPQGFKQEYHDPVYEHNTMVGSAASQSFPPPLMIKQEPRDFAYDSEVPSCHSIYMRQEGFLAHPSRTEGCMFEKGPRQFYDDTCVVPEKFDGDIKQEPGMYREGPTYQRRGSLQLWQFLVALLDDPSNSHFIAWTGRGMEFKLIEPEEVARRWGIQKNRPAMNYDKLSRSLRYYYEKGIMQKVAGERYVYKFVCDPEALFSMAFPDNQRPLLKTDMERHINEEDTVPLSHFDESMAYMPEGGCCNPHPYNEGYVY
Sequence,binding signal (FEV),binding signal (ETV5),binding signal (SPIC),binding signal (ELF4),binding signal (ELK4),binding signal (ETV2),binding signal (ELF3),binding signal (ETV1),binding signal (ERF),binding signal (ETV3L),binding signal (ETS2),binding signal (SPDEF),binding signal (ETV7),binding signal (ELF5),binding signal (ETV3),binding signal (ETV6)
CTCCGT,"1.14 fold enrichment (6-mer frequency, TF over GST control)","1.24 fold enrichment (6-mer frequency, TF over GST control)","1.14 fold enrichment (6-mer frequency, TF over GST control)","1.3 fold enrichment (6-mer frequency, TF over GST control)","1.37 fold enrichment (6-mer frequency, TF over GST control)","1.17 fold enrichment (6-mer frequency, TF over GST control)","1.13 fold enrichment (6-mer frequency, TF over GST control)","1.15 fold enrichment (6-mer frequency, TF over GST control)","1.07 fold enrichment (6-mer frequency, TF over GST control)","1.19 fold enrichment (6-mer frequency, TF over GST control)","1.22 fold enrichment (6-mer frequency, TF over GST control)","1.05 fold enrichment (6-mer frequency, TF over GST control)","1.33 fold enrichment (6-mer frequency, TF over GST control)","1.14 fold enrichment (6-mer frequency, TF over GST control)","1.22 fold enrichment (6-mer frequency, TF over GST control)","1.16 fold enrichment (6-mer frequency, TF over GST control)"
CAACTG,"1.14 fold enrichment (6-mer frequency, TF over GST control)","1.11 fold enrichment (6-mer frequency, TF over GST control)","1.13 fold enrichment (6-mer frequency, TF over GST control)","1.07 fold enrichment (6-mer frequency, TF over GST control)","1.21 fold enrichment (6-mer frequency, TF over GST control)","1.23 fold enrichment (6-mer frequency, TF over GST control)","1.26 fold enrichment (6-mer frequency, TF over GST control)","1.19 fold enrichment (6-mer frequency, TF over GST control)","1.18 fold enrichment (6-mer frequency, TF over GST control)","1.17 fold enrichment (6-mer frequency, TF over GST control)","1.13 fold enrichment (6-mer frequency, TF over GST control)","1.08 fold enrichment (6-mer frequency, TF over GST control)","1.06 fold enrichment (6-mer frequency, TF over GST control)","1.08 fold enrichment (6-mer frequency, TF over GST control)","1.16 fold enrichment (6-mer frequency, TF over GST control)","1.12 fold enrichment (6-mer frequency, TF over GST control)"
